This note sets out measurements from PubChem BioAssay (NCATS).

A short description of experiment [1]: qHTS assay for small molecule antagonists of peroxisome proliferator-activated receptor delta signaling (AID 588535; active means well fitted inhibition curve with a large enough effect in the signal ratio, with a control signal flat, not every such curve was filed as active; the % refers to the signal ratio;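 on max response: cells co-treated with a PPAR-delta agonist as stimulator during compound exposure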). The settings on record: HEK293T PPARd-UAS-bla, beta-lactamase FRET ratio, 18 h; 460 nm channel. A digest of the protocol:
(§1)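 Inhibition of PPAR-delta response element-driven beta-lactamase expression is measured in HEK293T cells exposed to a compound titration series for 18 hrs at 37 C. Half-maximal inhibition comes from Hill equation fitting.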

For experiment [2], the target named is Peroxisome proliferator-activated receptor delta (Homo sapiens) (UniProt Q03181). Described as above. The settings on record: HEK293T PPARd-UAS-bla, beta-lactamase FRET ratio, 18 h; series mostly up to 76.7 µM. A digest of the protocol: as §1
Sequence of Peroxisome proliferator-activated receptor delta (Homo sapiens) (Q03181 whole entry, looked up): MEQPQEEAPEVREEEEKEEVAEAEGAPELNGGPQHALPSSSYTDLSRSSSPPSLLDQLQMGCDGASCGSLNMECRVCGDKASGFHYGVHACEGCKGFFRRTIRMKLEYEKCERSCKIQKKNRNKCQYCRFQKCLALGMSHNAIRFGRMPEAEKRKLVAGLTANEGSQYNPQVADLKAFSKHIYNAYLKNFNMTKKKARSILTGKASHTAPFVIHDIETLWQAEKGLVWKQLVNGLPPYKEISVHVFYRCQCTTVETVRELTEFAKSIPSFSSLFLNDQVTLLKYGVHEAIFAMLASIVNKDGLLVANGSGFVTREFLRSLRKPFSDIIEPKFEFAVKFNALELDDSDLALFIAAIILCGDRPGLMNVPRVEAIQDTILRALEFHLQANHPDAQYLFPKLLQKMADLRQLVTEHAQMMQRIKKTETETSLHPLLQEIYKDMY
The target in experiment [3] is Peroxisome proliferator-activated receptor gamma (Homo sapiens) (UniProt P37231). The experiment in a line: qHTS assay for small molecule agonists of peroxisome proliferator-activated receptor gamma signaling (AID 588536; active means well fitted curve in the direction sought with a large enough effect in the signal ratio, with a control signal flat, not every such curve was filed as active; the % refers to the signal ratio;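 further: 0% = DMSO basal wells and 100% = rosiglitazone at 2 µM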). The settings on record: HEK293 PPARg-UAS-bla, beta-lactamase ratio, 16 h, percent of rosiglitazone response, DMSO as zero; series mostly up to 76.7 µM. A digest of the protocol:
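This is an agonist-mode beta-lactamase reporter assay in HEK293 PPAR-gamma-UAS-bla cells with 1% charcoal/dextran FBS. Compound titrations ran 16 h at 37 C before CCF4 detection. EC50 and efficacy are Hill fits scaled to 2 uM rosiglitazone (100%) and DMSO basal.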
On the technique in general: Quantitative high-throughput screening tests each substance at several concentrations.

For experiment [4] the target is unchanged. As to the kind of experiment: qHTS assay for small molecule antagonists of peroxisome proliferator-activated receptor gamma signaling (AID 588537; active means well fitted inhibition curve with a large enough effect in the signal ratio, with a control signal flat, not every such curve was filed as active; the % refers to the signal ratio;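 further: reporter cells co-stimulated with 50 nM rosiglitazone agonist during compound treatment; % of control where 0% means no effect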). The settings on record: HEK293 PPARg-UAS-bla, beta-lactamase ratio, antagonist mode; series mostly up to 76.8 µM. The procedure, abridged: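 Compounds are tested as concentration series for inhibition of rosiglitazone-driven (50 nM) reporter expression in GeneBLAzer PPAR-gamma-UAS-bla HEK293 cells. After 16 h at 37 C, CCF4 substrate is added for 2 h at room temperature and blue/green fluorescence is measured.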

Experiment [5] can be described thus: qHTS assay for small molecule agonists of retinoid X receptor alpha signaling (AID 588544; calls by dose curve;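 on activation: 0% = DMSO basal wells and 100% = reference agonist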). The settings on record: HEK293T RXRa-UAS-bla, beta-lactamase reporter, 18 h; 530 nm emission.
The target in experiment [6] is Retinoic acid receptor RXR-alpha (Homo sapiens) (UniProt P19793). The experiment is described as above. The settings on record: HEK293T RXRa-UAS-bla, beta-lactamase reporter, 18 h; series mostly up to 76.7 µM.
Sequence of Retinoic acid receptor RXR-alpha (Homo sapiens) (P19793 whole entry, looked up): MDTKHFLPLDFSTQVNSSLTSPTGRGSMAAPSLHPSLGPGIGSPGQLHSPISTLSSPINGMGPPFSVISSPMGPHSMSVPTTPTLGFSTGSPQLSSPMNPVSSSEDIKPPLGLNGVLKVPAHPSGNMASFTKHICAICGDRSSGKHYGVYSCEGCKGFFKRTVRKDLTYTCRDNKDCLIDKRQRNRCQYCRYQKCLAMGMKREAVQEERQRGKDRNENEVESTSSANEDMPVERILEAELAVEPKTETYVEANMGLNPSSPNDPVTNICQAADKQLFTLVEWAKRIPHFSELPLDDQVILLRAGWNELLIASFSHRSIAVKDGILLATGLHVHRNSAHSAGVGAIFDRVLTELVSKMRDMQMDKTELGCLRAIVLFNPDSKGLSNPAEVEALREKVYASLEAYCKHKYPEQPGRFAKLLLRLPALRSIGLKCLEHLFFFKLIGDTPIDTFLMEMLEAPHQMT
The target in experiment [7] is Thyroid hormone receptor beta (Homo sapiens) (UniProt P10828). The experiment in a line: qHTS assay for small molecule agonists of thyroid hormone receptor beta signaling (AID 588545; calls by dose curve; further: potency means the concentration at half of the fitted maximal effect). The settings on record: TR-UAS-bla GripTite HEK 293, beta-lactamase ratio, agonist mode, 18 h; series mostly up to 76.7 µM. A digest of the protocol:
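Cells (2500/well) were seeded, incubated 4 hrs at 37 C, dosed with a compound series, incubated 18 hrs, loaded with CCF4 dye for 2 hrs at RT, then read for fluorescence. Data were scaled between DMSO (0%) and 10 nM T3 (100%).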

Experiment [8] in a line: qHTS assay for small molecule antagonists of retinoid X receptor alpha signaling (AID 588546; active means well fitted inhibition curve with a large enough effect in the signal ratio, with a control signal flat, not every such curve was filed as active; the % refers to the signal ratio;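 further: cells stimulated with 9-cis-retinoic acid as agonist; on the % scale 0 is the no-effect control and ±100 the full control effect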). The settings on record: HEK293T RXRa-UAS-bla, beta-lactamase ratio, antagonist mode; measured here: W530 green channel, cytotoxicity proxy. The procedure, abridged: (§2)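 Beta-lactamase reporter inhibition, read as CCF4 fluorescence ratio (ex 405, em 460/530 nm) after 2 h at RT. HEK293T UAS-bla cells, 2500/well, were stimulated with 9-cis-RA at 500 or 100 nM final alongside test compound for 18 h at 37 C.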

For experiment [9], the target named is Retinoic acid receptor RXR-alpha (Homo sapiens) (UniProt P19793). The description is as above. The settings on record: HEK293T RXRa-UAS-bla, beta-lactamase ratio, antagonist mode. The procedure, abridged: as §2
In experiment [10] the target is Thyroid hormone receptor beta (Homo sapiens) (UniProt P10828). As to the kind of experiment: qHTS assay for small molecule antagonists of thyroid hormone receptor beta signaling (AID 588547; active means well fitted inhibition curve with a large enough effect in the signal ratio, with a control signal flat, not every such curve was filed as active; the % refers to the signal ratio;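 further: cells stimulated with 0.4 nM T3 agonist during compound exposure; on the % scale 0 is the no-effect control and ±100 the full control effect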). The settings on record: TR-UAS-bla HEK293, beta-lactamase ratio, antagonist mode, 18 h. The procedure, abridged:
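TR-UAS-bla GripTite HEK293 cells in 2% charcoal/dextran FBS medium were preincubated 4 h at 37 C, given compound (0.59 nM to 92 uM) plus 0.4 nM T3 (final) for 18 h, then CCF4 for 2 h at RT; Hill fit gave IC50.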

Experiment [11] has as its target Voltage-gated inwardly rectifying potassium channel KCNH2 (Homo sapiens) (UniProt Q12809). As to the kind of experiment: qHTS Assay for Small Molecule Inhibitors of the Human hERG Channel Activity (AID 588834).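 Further: lower thallium flux fluorescence means stronger hERG block; nearly all actives have a fitted effect of over 50% in size.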 Further: potency means the concentration at half of the fitted maximal effect. The settings on record: U2OS BacMam hERG, FluxOR thallium flux fluorescence; series mostly up to 46.1 µM. The procedure, abridged:
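Homogeneous FluxOR thallium flux assay using hERG-expressing U2OS cells (BacMam). Compound treatment about 10 minutes preceded stimulation; reduced fluorescence taken as channel block.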

Experiment [12] addresses Luciferin 4-monooxygenase (Photinus pyralis) (UniProt P08659). As to the kind of experiment: Biochemical firefly luciferase enzyme assay for NPC (AID 624030).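 Further: purified P. pyralis luciferase at 10 nM with luciferin and ATP substrate; 0% = DMSO and -100% = full luciferase inhibition by PTC124 control; nearly all actives have a fitted effect of over 70% in size.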 The settings on record: purified P. pyralis luciferase, luminescence, 5 min; series mostly up to 58.6 µM. The procedure, abridged: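 Counter-screen for direct inhibition of the luciferase enzyme by approved-drug library compounds, run at 10 nM enzyme in 50 mM Tris acetate (final). Luminescence was read within 5 min of enzyme-buffer addition and normalized to PTC124 versus DMSO (0%).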

The nature of experiment [13]: S16 Schwann cell viability assay (CellTiter-Glo assay) (AID 624031).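 Further: native untransfected S16 rat Schwann cells; plate controls were DMSO-treated cells for no effect and cell-free wells for full effect; nearly all actives have a fitted effect of over 70% in size.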 The conditions noted are these: S16 rat Schwann cells viability, 24 h; series mostly up to 57.5 µM. A digest of the protocol: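 Counter-screen for cytotoxicity: parental S16 rat Schwann cells lacking the PMP22 reporters, treated 24 h with compound, viability from cellular ATP by CellTiter-Glo luminescence, normalized to DMSO (0%) and no-cell wells.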
Background: ATP-based viability assays read luminescence as a measure of living cells.

Experiment [14] in a line: S16 Schwann cell PMP22 intronic element firefly luciferase assay (AID 624032).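 Further: plate controls were DMSO for no effect and PTC124 positive control mean for full effect; nearly all actives have a fitted effect of over 30% in size.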 The conditions noted are these: S16 rat Schwann cells, PMP22 element FLuc, 24 h; series mostly up to 57.5 µM. The procedure, abridged: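 Rat S16 Schwann cells stably carrying a PMP22 intronic element-driven Fluc reporter were seeded overnight, then exposed to compounds for 24 h at 37 °C. Luminescence was normalized to PTC124 (positive control) and DMSO (0% activity).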

In experiment [15] the target is Androgen receptor (Homo sapiens) (UniProt P10275). The experiment in a line: qHTS assay for small molecule agonists of androgen receptor signaling (AID 588515; active means well fitted curve in the direction sought with a large enough effect in the signal ratio, with a control signal flat; the % refers to the signal ratio; further: potency means the concentration at half of the fitted maximal effect). The conditions noted are these: AR-UAS-bla HEK293, beta-lactamase ratio, agonist 16 h; activation: stronger effect = higher value. A digest of the protocol:
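Stimulation of an AR-responsive β-lactamase reporter in GripTite HEK293 cells was measured after 16 h compound exposure at 37 °C, via CCF4 fluorescence after 2 h RT. EC50 from Hill fits, normalized to R1881 at 30 nM.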

The target in experiment [16] is Glucocorticoid receptor (Homo sapiens) (UniProt P04150). The experiment in a line: qHTS assay for small molecule antagonists of glucocorticoid receptor signaling (AID 588533; active means well fitted inhibition curve with a large enough effect in the signal ratio, with a control signal flat, not every such curve was filed as active; the % refers to the signal ratio;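 further: cells stimulated with 2 nM dexamethasone as agonist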; further: potency means the concentration at half of the fitted maximal effect). The conditions noted are these: HeLa MMTV-bla, GRE beta-lactamase ratio, antagonist mode, 18 h; series mostly up to 76.8 µM. A digest of the protocol: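 Antagonist-mode qHTS: compound titrations added to GRE-bla HeLa cells, then dexamethasone 2 nM final; 18 h, 37 C. CCF4 FRET fluorescence normalized to dexamethasone and DMSO; IC50 from Hill fit.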
Sequence of Glucocorticoid receptor (Homo sapiens) (P04150 whole entry, looked up): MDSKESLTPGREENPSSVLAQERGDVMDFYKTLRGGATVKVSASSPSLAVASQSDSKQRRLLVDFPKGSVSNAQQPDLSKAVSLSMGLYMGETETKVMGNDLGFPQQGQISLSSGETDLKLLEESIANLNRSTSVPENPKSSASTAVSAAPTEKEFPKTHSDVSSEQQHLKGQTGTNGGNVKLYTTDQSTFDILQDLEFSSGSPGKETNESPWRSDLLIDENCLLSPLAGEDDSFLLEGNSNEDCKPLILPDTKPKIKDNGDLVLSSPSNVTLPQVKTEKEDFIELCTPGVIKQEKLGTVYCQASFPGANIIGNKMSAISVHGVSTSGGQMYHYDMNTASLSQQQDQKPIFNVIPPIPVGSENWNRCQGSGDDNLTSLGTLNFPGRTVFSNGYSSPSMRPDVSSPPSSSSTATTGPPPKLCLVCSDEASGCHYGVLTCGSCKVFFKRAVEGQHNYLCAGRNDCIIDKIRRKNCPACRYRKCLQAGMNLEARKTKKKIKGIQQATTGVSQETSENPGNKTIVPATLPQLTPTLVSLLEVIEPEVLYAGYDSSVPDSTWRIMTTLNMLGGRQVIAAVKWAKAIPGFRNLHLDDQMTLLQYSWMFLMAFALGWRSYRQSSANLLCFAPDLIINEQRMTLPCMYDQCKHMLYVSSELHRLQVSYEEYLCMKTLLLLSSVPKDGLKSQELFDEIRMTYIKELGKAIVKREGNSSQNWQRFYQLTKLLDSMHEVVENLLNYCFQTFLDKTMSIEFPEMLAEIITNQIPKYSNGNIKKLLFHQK

Experiment [17] in a line: S16 Schwann cell PMP22 intronic element beta-lactamase assay (AID 624044; calls by dose curve;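 further: 0% = DMSO and -100% = potassium clavulanate positive control; nearly all actives have a fitted effect of over 15% in size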). The conditions noted are these: S16 rat Schwann cells, PMP22 element beta-lactamase FRET, 24 h; series mostly up to 38.3 µM. A digest of the protocol: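 Beta-lactamase reporter under a PMP22 intronic regulatory element in stable S16 rat Schwann cells; 24 h compound exposure. 460 nm blue signal normalized between DMSO (0%) and potassium clavulanate, with 535 nm FRET tracking viability; curves classed by r2 and response.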

The target in experiment [18] is Vitamin D3 receptor (Homo sapiens) (UniProt P11473). The experiment in a line: qHTS assay for small molecule antagonists of vitamin D receptor signaling (AID 588541; calls by dose curve;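 further: receptor activated by calcitriol during compound treatment; on the % scale 0 is the no-effect control and ±100 the full control effect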). The conditions noted are these: HEK293T VDR-UAS-bla, beta-lactamase ratio, antagonist mode; series mostly up to 76.7 µM. The procedure, abridged:
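VDR-UAS-bla HEK293T cells (2000/well, 2% charcoal-stripped FBS) were treated with titrated compounds plus 1-alpha,25-dihydroxyvitamin D3 (50 nM or 3 nM final) for 16 h at 37 C. CCF4 beta-lactamase fluorescence was read; Hill fits gave IC50.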

Experiment [19] concerns the target Bile acid receptor (Homo sapiens) (UniProt Q96RI1). The experiment in a line: qHTS assay for small molecule antagonists of farnesoid X receptor signaling (AID 588526; calls by dose curve; further: on the % scale 0 is the no-effect control and ±100 the full control effect). The settings on record: HEK293T FXR-UAS-bla, beta-lactamase ratio, antagonist mode; series mostly up to 76.7 µM. A digest of the protocol:
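Concentration-response titrations were fitted to the Hill equation for half-maximal inhibition and maximal response, with data normalised to 50 uM chenodeoxycholic acid and DMSO control wells. Cells: FXR-UAS-bla HEK293T, dialyzed FBS.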

Several values for one entry are separate records, joined by “and”; a condition that tells them apart may be missing. Equal values may be shown once. Records with an inconclusive call do not appear. Activity calls are given as the source filed them. Unless noted, the call rests on the fitted dose curve; in most records, active means well fitted curve in the direction sought with a large enough effect; inconclusive means small, poorly fitted or top-dose-only effect, or another doubt; inactive means no such curve, though single readings can be large; an effect the other way counts as inactive or inconclusive.

Sequence of Luciferin 4-monooxygenase (Photinus pyralis) (P08659 whole entry, looked up): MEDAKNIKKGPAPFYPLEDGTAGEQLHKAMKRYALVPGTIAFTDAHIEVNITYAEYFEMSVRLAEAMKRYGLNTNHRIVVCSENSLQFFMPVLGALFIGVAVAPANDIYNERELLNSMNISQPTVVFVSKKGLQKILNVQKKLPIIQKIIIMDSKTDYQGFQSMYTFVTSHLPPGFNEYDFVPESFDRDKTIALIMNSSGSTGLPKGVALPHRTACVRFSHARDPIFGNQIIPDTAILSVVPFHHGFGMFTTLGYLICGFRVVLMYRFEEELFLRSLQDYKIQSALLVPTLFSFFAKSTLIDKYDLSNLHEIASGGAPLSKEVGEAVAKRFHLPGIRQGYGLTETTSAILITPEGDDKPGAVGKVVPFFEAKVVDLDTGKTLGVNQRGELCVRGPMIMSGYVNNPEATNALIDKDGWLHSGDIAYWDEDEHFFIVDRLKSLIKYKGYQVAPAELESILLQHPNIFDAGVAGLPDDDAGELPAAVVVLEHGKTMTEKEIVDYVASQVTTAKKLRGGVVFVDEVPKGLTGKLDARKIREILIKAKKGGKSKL
Sequence of Vitamin D3 receptor (Homo sapiens) (P11473 whole entry, looked up): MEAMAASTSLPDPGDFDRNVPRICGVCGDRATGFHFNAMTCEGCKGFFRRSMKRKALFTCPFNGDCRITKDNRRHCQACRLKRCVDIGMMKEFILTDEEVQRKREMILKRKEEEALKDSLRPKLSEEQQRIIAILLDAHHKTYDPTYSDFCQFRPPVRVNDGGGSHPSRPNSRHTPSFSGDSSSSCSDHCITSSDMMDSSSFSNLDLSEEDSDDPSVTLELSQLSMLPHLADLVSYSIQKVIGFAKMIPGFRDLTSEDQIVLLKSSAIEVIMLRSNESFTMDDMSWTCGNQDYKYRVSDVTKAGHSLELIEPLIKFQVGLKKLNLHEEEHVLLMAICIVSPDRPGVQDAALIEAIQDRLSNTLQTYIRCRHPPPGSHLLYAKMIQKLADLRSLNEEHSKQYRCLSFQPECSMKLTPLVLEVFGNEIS
Sequence of Peroxisome proliferator-activated receptor gamma (Homo sapiens) (P37231 whole entry, looked up): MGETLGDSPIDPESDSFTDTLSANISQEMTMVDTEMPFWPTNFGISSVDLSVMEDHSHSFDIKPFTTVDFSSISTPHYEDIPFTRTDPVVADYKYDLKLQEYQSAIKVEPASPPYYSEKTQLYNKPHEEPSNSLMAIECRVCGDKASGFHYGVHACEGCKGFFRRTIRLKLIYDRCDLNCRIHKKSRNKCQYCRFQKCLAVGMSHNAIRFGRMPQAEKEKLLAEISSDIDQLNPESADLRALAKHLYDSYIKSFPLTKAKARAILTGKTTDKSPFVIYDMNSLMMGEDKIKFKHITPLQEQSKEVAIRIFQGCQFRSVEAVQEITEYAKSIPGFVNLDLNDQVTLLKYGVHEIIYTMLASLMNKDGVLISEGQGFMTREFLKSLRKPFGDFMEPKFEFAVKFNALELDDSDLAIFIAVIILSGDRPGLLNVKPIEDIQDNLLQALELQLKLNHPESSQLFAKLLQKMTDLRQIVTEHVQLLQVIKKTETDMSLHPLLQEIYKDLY
Sequence of Thyroid hormone receptor beta (Homo sapiens) (P10828 whole entry, looked up): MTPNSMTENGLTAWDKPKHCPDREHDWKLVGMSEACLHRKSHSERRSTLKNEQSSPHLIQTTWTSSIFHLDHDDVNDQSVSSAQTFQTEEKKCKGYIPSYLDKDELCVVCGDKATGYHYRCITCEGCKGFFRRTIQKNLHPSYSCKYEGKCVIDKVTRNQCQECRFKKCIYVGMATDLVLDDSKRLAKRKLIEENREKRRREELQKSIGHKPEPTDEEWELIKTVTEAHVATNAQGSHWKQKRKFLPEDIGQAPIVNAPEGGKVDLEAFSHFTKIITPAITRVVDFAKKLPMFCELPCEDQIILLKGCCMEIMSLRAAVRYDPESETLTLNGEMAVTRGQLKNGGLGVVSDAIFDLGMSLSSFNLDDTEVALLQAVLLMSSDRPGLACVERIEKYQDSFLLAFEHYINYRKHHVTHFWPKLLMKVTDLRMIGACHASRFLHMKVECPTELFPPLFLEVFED
Sequence of Voltage-gated inwardly rectifying potassium channel KCNH2 (Homo sapiens) (Q12809 whole entry, looked up): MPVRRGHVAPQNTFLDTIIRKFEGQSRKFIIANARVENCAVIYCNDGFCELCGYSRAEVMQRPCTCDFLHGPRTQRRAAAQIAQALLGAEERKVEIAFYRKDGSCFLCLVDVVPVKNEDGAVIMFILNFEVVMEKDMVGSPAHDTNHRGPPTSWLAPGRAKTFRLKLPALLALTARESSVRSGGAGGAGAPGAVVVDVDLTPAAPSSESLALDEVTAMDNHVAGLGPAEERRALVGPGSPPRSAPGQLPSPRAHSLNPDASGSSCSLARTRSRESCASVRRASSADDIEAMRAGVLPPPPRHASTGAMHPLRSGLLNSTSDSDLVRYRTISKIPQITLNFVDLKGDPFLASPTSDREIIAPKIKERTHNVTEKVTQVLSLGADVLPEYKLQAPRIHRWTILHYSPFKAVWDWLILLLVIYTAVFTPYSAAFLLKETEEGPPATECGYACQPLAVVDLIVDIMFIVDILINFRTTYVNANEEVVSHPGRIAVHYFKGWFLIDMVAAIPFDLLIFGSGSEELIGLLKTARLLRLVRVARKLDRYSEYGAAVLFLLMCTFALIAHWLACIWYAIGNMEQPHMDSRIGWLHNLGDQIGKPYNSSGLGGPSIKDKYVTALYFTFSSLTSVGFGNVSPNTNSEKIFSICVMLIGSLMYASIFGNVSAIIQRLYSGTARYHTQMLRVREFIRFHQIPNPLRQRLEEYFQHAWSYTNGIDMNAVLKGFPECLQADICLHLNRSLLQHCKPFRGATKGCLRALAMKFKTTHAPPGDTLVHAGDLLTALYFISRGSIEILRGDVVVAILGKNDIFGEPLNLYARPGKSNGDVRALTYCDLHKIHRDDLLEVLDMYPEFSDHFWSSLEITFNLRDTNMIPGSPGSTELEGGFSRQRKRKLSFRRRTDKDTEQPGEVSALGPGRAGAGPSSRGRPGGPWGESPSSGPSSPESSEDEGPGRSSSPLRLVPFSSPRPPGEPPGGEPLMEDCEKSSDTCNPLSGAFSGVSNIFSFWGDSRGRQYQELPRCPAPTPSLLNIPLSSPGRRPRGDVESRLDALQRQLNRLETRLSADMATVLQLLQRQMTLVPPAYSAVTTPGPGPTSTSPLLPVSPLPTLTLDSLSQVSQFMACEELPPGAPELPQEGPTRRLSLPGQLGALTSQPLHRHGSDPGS

With `NC(=O)N1c2ccccc2C=Cc2ccccc21`, the max response in experiment [1] was 34.8%; in experiment [5] it was -3.76% and -20.7%; in experiment [8], -1.27% and -13.7%; in [9], 2.96% (inactive) and -0.41% (inactive). The outcome in experiment [2], in [3], in experiment [4] and in [6] was inactive. The Potency entry in experiment [7], in experiment [11], in [12], in experiment [13] and in experiment [14] was “inactive” each time. Further, the activity change % (negative = inhibition) in experiment [10] was 8.17% (inactive).

Consider `Nc1nc(N)c2nc(-c3ccccc3)c(N)nc2n1`, for which the values for the Potency in experiment [15] and in [7] were 44.7 µM (active) and 22.4 µM (active), respectively. Also, in experiment [4], the outcome was inactive. Also, the Potency result in experiment [11], in [12] and in experiment [14] was “inactive” throughout.

`COc1ccc(CN(CCN(C)C)c2ccccn2)cc1`: the max response in experiment [1] is 15.1%; in experiment [5], 16.3%; in [8] it was 1.42%; in experiment [9], 2.77% (inactive). For the same compound, the result in [2], in experiment [3] and in experiment [6] was inactive. In addition, the Potency result in experiment [7], in experiment [12], in experiment [13] and in experiment [14] was “inactive” each time. In experiment [10], the activity change % (negative = inhibition) is -10.9% (inactive). In [11], the Potency was 12.6 µM (active) and 14.1 µM (active) and 8.91 µM (active).

Consider `Nc1ncn([C@@H]2O[C@H](CO)[C@@H](O)[C@H]2O)c(=O)n1`, for which the Potency in experiment [16] is 7.94 µM (active) and 5.62 µM (active). The max response is -23.8% in experiment [5], -15% in experiment [8] and 19.1% (inactive) in experiment [9]. Further, the compound was called inactive in experiment [6]. In addition, the Potency entry in experiment [7], in experiment [11], in experiment [12], in experiment [13] and in [17] was “inactive” throughout.

For `CN(C)[C@@H]1C(=O)C(C(N)=O)=C(O)[C@@]2(O)C(=O)C3=C(O)c4c(O)ccc(Cl)c4[C@@H](O)[C@H]3C[C@@H]12`, the Potency result in experiment [11] is “inactive”.

For `CC(C)NCC(O)c1cc(O)cc(O)c1` (stereo unspecified), the Potency result in [11] is “inactive”.

As to `CC(C)(C)NCC(O)c1cc(O)cc(O)c1` (stereo unspecified), the Potency entry in [11] is “inactive”.

In the case of `C[C@]12C=CC(=O)C=C1CC[C@H]1[C@@H]3C[C@@H](O)[C@](O)(C(=O)CO)[C@@]3(C)C[C@H](O)[C@@]12F`, the Potency result in [16], in experiment [7] and in experiment [11] was “inactive” throughout. Besides, the max response was 10.9% in [1], -12% in [5], -1.48% in [8] and -2.06% (inactive) in experiment [9]. Besides, the outcome in experiment [2], in [3], in [4], in experiment [18] and in experiment [6] was inactive. Besides, the activity change % (negative = inhibition) in experiment [10] was -4.06% (inactive).

On to `CCCCNC(=O)NS(=O)(=O)c1ccc(C)cc1`, for which the outcome in [19], in experiment [2], in experiment [3], in [4], in experiment [18] and in experiment [6] was inactive. For the same compound, the Potency entry in experiment [16], in experiment [7], in experiment [11], in [12], in experiment [13] and in [14] was “inactive” in each case. Also, the Potency result in experiment [17] is “inactive”. Besides, the max response in experiment [1] is -29.2% and 9.07%; in experiment [5], -17.3%; in experiment [8], -0.0633%; in experiment [9] it was -16.3% (inactive). Moreover, in experiment [10], the activity change % (negative = inhibition) is -17.2% (inactive) and -10.1% (inactive).

Consider `CC(=O)Nc1nnc(S(N)(=O)=O)s1`, for which the outcome in experiment [3], in experiment [4] and in experiment [6] was inactive. For the same compound, the results for the max response in experiment [5], in experiment [8] and in experiment [9] were -3.24%, -6.44% and -1.61% (inactive), respectively. Further, the activity change % (negative = inhibition) in experiment [10] is -8.01% (inactive). In addition, the Potency entry in experiment [11] and in experiment [12] was “inactive” throughout.
